Measured values published in PubChem BioAssay AID1822 (The Scripps Research Institute Molecular Screening Center, 2009).
Out of some 290,000 compounds screened, about 3,500 (1.2%) were called active. This is one part of a sample in which actives are shown more often than they occur. A number with no mark means an inactive call.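 The calls were made as follows: active = inhibition above the campaign mean inhibition over all tested compounds plus 3 SD (cut at about 28% in these data); inactive = the rest.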

System: M18 aspartyl aminopeptidase (Plasmodium falciparum 3D7)
Test: inhibition of P. falciparum M18 aminopeptidase – biochemical, QFRET, recombinant enzyme, primary screen (AID 1822);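 also: 0% = plate median of test compound wells and 100% = 2 mM ZnCl2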
Settings: recombinant PfM18AAP, H-Glu-NHMec fluorogenic cleavage; at 7.35 µM; hits give high values

| Structure (SMILES) | inhibition |
| --- | --- |
| O=C(Nc1ncc([N+](=O)[O-])s1)C1COc2ccccc2O1 (stereo unspecified) | 12% |
| O=C(c1cccc(-n2cccc2)c1)N1CCN(S(=O)(=O)c2ccc(F)cc2)CC1 | 14.4% |
| COc1ccc(/C=N/N=C2/C(=O)Nc3ccccc32)cc1O | 30.7% (active) |
| CCOC(=O)C(CC)/C(C)=N\NC(=O)c1cccc(C)c1 (stereo unspecified) | -12.1% |
| Cn1cncc1COC(=O)c1ccc(Cl)cc1 | -13.9% |
| N#Cc1cccc(CSc2ncnc(N)n2)c1 | 3.53% |
| O=C(CN1CCOCC1)Nc1cc(Cl)ccc1Cl | 1.38% |
| CCC(O)CNc1nc(-n2nc(C)cc2C)nc2sc3c(c12)CC(C)(C)OC3 (stereo unspecified) | -1.41% |
| CC(C)NC(=O)C(=O)N/N=C/c1ccco1 | -9.66% |
| Cc1cc(=O)n2nc(N3CCCC(C(=O)NCc4cccc(Cl)c4)C3)sc2n1 (stereo unspecified) | 0.59% |
| COC(=O)c1c(NC(=O)CCN2CCOCC2)sc2c1CCCC2 | -1.78% |
| O=S(=O)(c1ccc(Cl)cc1)c1nc(-c2ccccc2F)oc1NCCN1CCOCC1 | 1.96% |
| S=c1[nH]nc2c3c4c(sc3ncn12)CCCC4 | 38.3% (active) |
| COc1ccc(NC(=O)CN(C)C(=O)CNC(=O)C2CCCCC2)cc1 | 5.81% |
| O=[N+]([O-])c1cccc(S(=O)(=O)NCc2ccccn2)c1 | -8.77% |
| Cc1cccc(C(=O)NC(=S)N(C)C2CCCCC2)c1 | 7.02% |
| CSc1ccc(S(=O)(=O)NCc2ccc(Cl)cc2)cc1 | 5.25% |
| O=C(O)CCn1c(Cc2ccccc2)nc2ccccc21 | -1.96% |
| O=C(CN(Cc1ccccc1)C(=O)CCC(=O)Nc1ccccn1)NCCc1ccccc1 | 0.21% |
| CCN(CC)c1ccc(/C=N/NC(=O)c2cnccn2)c(O)c1 | 9.64% |
| C/C(=N\Nc1cccc(C(=O)O)c1)c1ccc2c(c1)Nc1ccccc1S2 | 28.6% (active) |
| CC(=O)c1cccc(NC(=O)C2COc3ccccc3O2)c1 (stereo unspecified) | -8.5% |
| CSc1n[nH]c(=S)n1N | 32.7% (active) |
| Cn1c(=O)[nH]c(=O)c2c1[nH]c(=S)n2Cc1ccccc1 | 51.6% (active) |

| Structure (SMILES) | inhibition |
| --- | --- |
| CC(C)(C)N(Cc1ccccc1)C(=O)c1ccncc1 | 2.34% |
| Cc1nc2ccccc2n1CC(=O)N/N=C/c1cccnc1 | 0.09% |
| O=C(COc1ccc([N+](=O)[O-])cc1Cl)Nn1cnnc1 | 33% (active) |
| O=C(CN1C(=O)NC2(CCCCC2)C1=O)NCCc1c[nH]c2ccccc12 | 0.15% |
| Cc1ccc(CNC(=O)C(=O)c2cn(CC(=O)N3CCCC3)c3ccccc23)cc1 | 2.97% |
| S=c1[nH]c(-c2cccs2)cn1-c1ccccc1 | 38.5% (active) |
| COc1ccc(CNC(=O)CN(C(=O)c2csnn2)c2cnc3ccccc3c2)cc1 | 3.77% |
| Cc1nnc(SCC(=O)Nn2cnnc2)s1 | 41.6% (active) |
| CC(C)Cn1c(=O)c2ccccc2n2c(CCC(=O)NCc3ccccn3)nnc12 | -6.62% |
| COc1cccc(OCc2nnc3n2N=C(c2ccccc2)C(CC(=O)O)S3)c1 (stereo unspecified) | 3.81% |
| COc1ccc(/C=N/S(=O)(=O)c2ccccc2)cc1OC | -9.39% |
| COc1ccc(C2/C(=C(/O)c3ccc4c(c3)CC(C)O4)C(=O)C(=O)N2Cc2ccncc2)cc1 (stereo unspecified) | 16.6% |
| O=C(CCc1nnc2ccc(NCc3ccco3)nn12)Nc1cc(F)ccc1F | 26% |
| COc1ccc(C(=O)N2CCCN(C)CC2)c(OC)c1 | -1.62% |
| Cc1cccc([C@@H]2[C@@H]3C(=O)N(C)C(=O)[C@@H]3[C@@H]3C(=O)Nc4ccccc4C(=O)N23)c1 | -3.83% |
| COc1ccccc1CNS(=O)(=O)CC12CCC(CC1=O)C2(C)C (stereo unspecified) | 6.59% |
| Cc1ccccc1OCCOc1ccc([N+](=O)[O-])cc1/C=N/n1cnnc1 | 6.71% |
| Clc1cc(-c2ccc(/C=N/n3cnnc3)o2)ccc1Br | -0.09% |
| O=C(CSC1=Nc2ccccc2C2=NC(CC(=O)NCc3ccco3)C(=O)N12)NCc1ccco1 (stereo unspecified) | 7.17% |
| CCOC(=O)NNc1cc(C(F)(F)F)ccn1 | 49.5% (active) |
| O=C(N/N=C/c1c[nH]c2ccccc12)c1cc2ccccc2o1 | -7.84% |
| COc1ccc(OC)c(C(O)c2nc3ccccc3n2C)c1 (stereo unspecified) | 2.35% |
| CSCC[C@H](NC(=O)N1CCn2c1nc1ccccc12)C(=O)NC1CCCCC1 | 2.15% |
| CCOC(=O)N1CCN(Cc2nc3cc(NC(=O)CC)ccc3n2CC)CC1 | -7.14% |

| Structure (SMILES) | inhibition |
| --- | --- |
| COc1cccc(C(=O)Nc2nnc(S(=O)(=O)N(C)c3ccccc3)s2)c1 | -1.4% |
| O=C(Nc1ccncc1)c1ccc([N+](=O)[O-])cc1Cl | 8.21% |
| CC(=O)Nc1ccc(NC(=O)CC2CCCC2)cc1 | -1.31% |
| O=C(CSc1nc2cccnc2n1Cc1ccccc1)N1CCc2ccccc21 | -2.92% |
| CC(=O)c1c(C)n(-c2ccc(C)cc2)c2ccc(O)cc12 | -3.09% |
| Cc1ccc(-c2noc(CC(c3ccccc3)c3ccccc3)n2)cc1 | 34.4% (active) |
| Cc1c(C)c2ccc(OCC(=O)N3CCC(C(=O)O)CC3)c(C)c2oc1=O | 3.02% |
| COc1cccc(NC(=O)N2CCC(NC(=O)C(Cc3cccc(C)c3)NC(C)=O)CC2)c1 (stereo unspecified) | -1.52% |
| COc1ccccc1OCc1nc2ccccc2s1 | 2.93% |
| Oc1c(C(c2ccco2)N2CCC3(CC2)OCCO3)sc2ncnn12 (stereo unspecified) | 35.8% (active) |
| Clc1ccc(Cc2nn3c(-c4ccncc4)nnc3s2)cc1 | 8.22% |
| Cc1cccc(OCC(=O)NC2CC(C)(C)NC(C)(C)C2)c1 | 7.98% |
| CCOc1ccc(-n2c(O)c(/C=N/Nc3nnc(C)c(=O)[nH]3)c3ccccc3c2=O)cc1 | 34% (active) |
| CC(C)(C)C(=O)NNC(=O)c1ccc(Oc2cc(Cl)cc(Cl)c2)o1 | 7.33% |
| CN(C)S(=O)(=O)c1cccc(NC(=S)N/N=C/C(=O)c2ccccc2)c1 | 29.6% (active) |
| Cc1c(Cl)cccc1NC(=O)[C@@]1(CC(=O)O)CC(/C=C/c2ccccc2)=NO1 | -3.65% |
| COc1ccc(-c2cn(-c3ccc(OC)cc3)c(=S)[nH]2)cc1 | 24.3% |
| C=CCn1c(SCc2ccccc2)nc2c1c(=O)[nH]c(=O)n2C | -4.12% |
| Nc1ccc(C(=O)Nc2ccccc2N)cc1 | -8.23% |
| CCn1c2ccc(F)cc2c2nnc(SCCN3CCOCC3)nc21 | 10.1% |
| Cc1ccc(-c2cc(C(=O)NCc3cn(C)nc3C)c3cc(Br)ccc3n2)cc1 | 0.33% |
| Cc1nc(Cl)cc(N/N=C/c2ccccc2)n1 | 1.31% |
| CN(Cc1ccccc1)CC(O)COc1ccc(CNCc2cc3ccccc3s2)cc1 (stereo unspecified) | -3.49% |
| Cc1ccc(Cc2cnc(NC(=O)/C(C#N)=C/c3ccc(-c4cccc([N+](=O)[O-])c4)o3)s2)cc1 | 1.04% |

| Structure (SMILES) | inhibition |
| --- | --- |
| Cc1ccc(CNC(=O)c2c(-c3ccccc3)noc2C)cc1 | 12.7% |
| S=C(c1ccccc1)N1CCCC1 | -1.81% |
| Cc1nn(-c2ccccc2)c(C)c1NC(=O)COc1ccc(Cl)cc1Cl | -6.26% |
| S=c1[nH]nc(COc2ccccc2)n1-c1ccccc1 | 19.1% |
| CNC(=S)NNC(=O)c1ccc(N(C)C)cc1 | 37.4% (active) |
| COc1cccc(CN2CCN(Cc3ccc4cccc(F)c4n3)CC2CCO)c1 (stereo unspecified) | 2.05% |
| O=C(CSc1nc2ccccc2[nH]1)Nc1nc(-c2ccccc2)c(-c2ccccc2)o1 | 1.21% |
| CCn1c(SCC(=O)NNC(=O)c2ccc(OC)cc2)nnc1C(C)C | 4.07% |
| CC(C)CN(CC(C)C)CC(O)CN(c1ccccc1)S(=O)(=O)c1ccccc1[N+](=O)[O-] (stereo unspecified) | 2.89% |
| CC1CCN(C(=O)c2ccc3c(=O)n4c(nc3c2)CCCCC4)CC1 | -5.35% |
| CCCc1nc2ccccc2c(=O)n1/N=C/c1ccc(O)c(O)c1 | 53.2% (active) |
| CC(=O)N(c1ccc2oc(=O)sc2c1)S(=O)(=O)c1ccc(C)cc1 | 32.7% (active) |
| Cc1ccc(C(=O)Cn2cc([N+](=O)[O-])nc2C)cc1 | 1.83% |
| COc1ccc(-c2nonc2NC(=O)c2oc3ccc(F)cc3c2C)cc1OC | 2.64% |
| c1cnc(N2CCN(c3ccc4ccccc4n3)CC2)nc1 | -7.11% |
| CCOc1ccc(/C=N/NC(=O)CSc2ccccn2)cc1O | -7.37% |
| Cc1cc(C)nc(Nc2ncn[nH]2)n1 | 70.4% (active) |
| CC(OC(=O)c1ccc2noc(-c3ccccc3)c2c1)C(N)=O (stereo unspecified) | 31.9% (active) |
| CC1CCN(C(=O)c2ccc3c(c2)NC(=O)CN3)CC1 | 31.9% (active) |
| CC(C)OCCCNC(=O)CN1C(=O)/C(=C/c2ccccc2F)Oc2ccccc21 | -19.2% |
| Cc1ccc(Cl)cc1-c1ccc(/C=N/n2cnnc2)o1 | 32.8% (active) |
| Cc1nc2nc(COc3ccccc3)[nH]n2c(=O)c1Cc1ccccc1 | 5.29% |
| CN(c1ccc(O)cc1)c1nc(-c2cccnc2)cs1 | 7.5% |
| Cc1cccc(N(Cc2ccccc2)C(=O)c2ccccc2F)c1 | 0.68% |
